Among the data in PubChem BioAssay (NCATS) are Potency values, retold here.

Inconclusive results are not listed. A call without a number means that no potency is given here. Active and inactive are the calls of the source. Calls come from the whole dose curve; as a rule, active = well fitted cell-killing curve with a large enough effect; inconclusive = small, poorly fitted or top-dose-only effect; inactive = flat fitted curve, though single readings scatter.
Potency is the fitted concentration of half-maximal effect.

This assay is described as follows: Cell Viability - LYMP1-003 - Assay at 40 hr (AID 964). Note: nearly all actives have a fitted effect of over 60% in size. The note with it: LYMP1-003 lymphoblastoid viability; series mostly up to 92.2 µM. An excerpt: NIH Chemical Genomics Center [NCGC]
NIH Molecular Libraries Screening Centers Network [MLSCN]
National Institutes of Environmental Health Sciences [NIEHS]
National Toxicology Program [NTP]
We have developed a 1536-well cell-based assay for quantitative high throughput screening (qHTS) against a number of cell lines to determine in vitro cytotoxicity of small molecules. This particular assay uses a human lymphoblastoid cell line (LYMP1-003) purchased from Coriell Institute for Medical Research.
NCGC Assay Protocol Summary:
The CellTiter-Glo luminescent cell viability assay (Promega) is a homogeneous method to measure the number of viable cells in culture. The end point readout of this assay is based on quantitation of intracellular ATP, an indicator of metabolic activity, using the luciferase reaction. Luciferase catalyzes the oxidation of beetle Luciferin to oxyluciferin and light in the presence of ATP. The luminescent signal is proportional to amount of ATP present.
Using the CellTiter-Glo luminescent cell viability assay, the amount of cellular ATP was measured in the lymphoblastoid cell line with complete culture medium following compound treatment for 40 hours. The assay was performed in opaque white Kalypsys 1536-well plates. In the screen, tetraoctylammonium bromide was used as positive control. Library compounds were measured for their ability to cause acute toxicity in the cell line, as reflected by a decrease in intracellular ATP levels, in a concentration-dependent manner. […] AC50 values were determined from concentration-response data modeled with the standard Hill equation.
qHTS protocol for CellTiter Glo lymphoblastoid cellular assay
[Step] [Parameter] [Value] [Description]
1. Reagent; 5 uL; 2500 lymphoblastoid cells/well
2. Time; 5 hr; 37 C incubation
4. Controls; 23 nL; Tetraoctylammonium bromide 6.4pM to 92 uM
5. Time; 40 hr; 37 C incubation
6. Reagent; 5 uL; CellTiter Glo reagent
7. Time; 30 min; Room Temperature
8. Detection; Luminescence; Viewlux plate reader
Keywords: cell viability, cytotoxicity, lymphoblastoid cell line, luminescence, NTPHTS, NTPHTS_NCGC, NIEHS, DSSTox, MLSMR, MLSCN, NIH Roadmap, qHTS, NCGC
On to `C1CCCNCC1`, for which the Potency result was “inactive”. For the compound `Cc1ccc(N)cc1[N+](=O)[O-]`, the Potency entry was “inactive”. In the case of `C=C1CC[C@H](O)C/C1=C/C=C1\CCC[C@]2(C)[C@@H]([C@H](C)CCCC(C)C)CC[C@@H]12` it was 39.8 µM (active); in that of `S=C(NC1CCCCC1)NC1CCCCC1`, “inactive”; in that of `c1ccc(SCCSc2ccccc2)cc1`, “inactive”. For `O=[N+]([O-])c1ccccc1Nc1ccccc1`, the Potency result is “inactive”. In the case of `Cc1ccc(S(N)(=O)=O)cc1` it was “inactive”. On to `CCOC(=O)C1OC1c1ccccc1` (stereo not given), for which the Potency entry was “inactive”.

With `c1ccc2ncccc2c1`, the Potency entry was “inactive”.

For the compound `c1ccc2c(c1)ccc1ccccc12`, the Potency result was “inactive”.

Turning to `COc1ccc([N+](=O)[O-])cc1N`, the Potency result was “inactive”. To `O=[N+]([O-])c1ccc(F)cc1F` belongs “inactive”; to `CC(C)S`, “inactive”. To `CCCC(=O)OC(=O)CCC` belongs “inactive”. In the case of `Oc1cc(Cl)cc(Cl)c1Cl` it was “inactive”; in that of `Nc1ccc(N)c(Cl)c1`, 39.8 µM (active). In the case of `Nc1cc([N+](=O)[O-])ccc1O`, the Potency entry was “inactive”.

For `O=C(Cl)c1ccc([N+](=O)[O-])cc1`, the Potency result is “inactive”.

As to `O=C1OC(=O)c2ccccc21`, the Potency entry is “inactive”.

`CC(C)OCC1CO1` (stereo not given): the Potency result was “inactive”. On to `Nc1ccc2c(c1)C(=O)c1ccccc1C2=O`, for which the Potency entry is “inactive”.

In the case of `Cc1cccnc1`, the Potency result was “inactive”. Turning to `Nc1ccc(-c2ccc(N)c(O)c2)cc1O`, the Potency entry was “inactive”. To `c1ccncc1` belongs “inactive”.

Turning to `CCCCOC(=O)COc1ccc(Cl)cc1Cl`, the Potency entry was “inactive”. As for `C/C=C1/C(=O)C[C@H]2[C@@H]3CCC4=CC(=O)CC[C@]4(C)[C@H]3CC[C@]12C`, the Potency was 39.8 µM (active). Consider `COc1ccc(C(=O)Nc2ccccc2)cc1[N+](=O)[O-]`, for which the Potency result was “inactive”.

Turning to `COc1ccc(C)cc1N`, the Potency entry is “inactive”. As to `O=C1c2ccccc2C(=O)C1(O)O`, the Potency entry is “inactive”. Consider `Cc1ccccc1OCC1CO1` (stereo not given), for which the Potency result was “inactive”.

Turning to `CCN(CC)c1ccc2c(C)cc(=O)oc2c1`, the Potency entry was “inactive”.

Consider `C=CC(C)(O)CCCC(C)CCCC(C)CCCC(C)C` (stereo not given), for which the Potency result is “inactive”. To `CN(C)c1ccc(Cc2ccc(N(C)C)cc2)cc1` belongs “inactive”.

For `O=c1[nH]ncc2ccccc12`, the Potency entry was “inactive”. To `COc1cc(-c2ccc(N=C=O)c(OC)c2)ccc1N=C=O` belongs “inactive”; to `O=CC(=O)c1ccccc1`, “inactive”; to `CCCCCCCC/C=C\CCCCCCCC(=O)N(CCO)CCO`, “inactive”.

Turning to `c1ccc(Nc2cccc3ccccc23)cc1`, the Potency result is “inactive”. For the compound `Clc1nc2ccccc2nc1Cl`, the Potency result was “inactive”. To `c1ccc(CSCc2ccccc2)cc1` belongs “inactive”.
